Experimental findings from PubChem BioAssay are described below.

Experiment [1] can be described thus: antimalarial activity against Dd2 strain (AID 2302;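 active = growth inhibition above 50% at the single 2 µM test dose, taken to imply half-maximal potency below 2 µM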;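 also: 0% = DMSO untreated growth and 100% = chloroquine plus artemisinin killed control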). The conditions noted are these: P. falciparum Dd2 in RBCs, LDH growth readout, 72 h; at 2 µM; active compounds read high.
Experiment [2] can be described thus: HepG2 cytotoxicity, primary screen, cytotoxicity control for P. falciparum antimalarial project, cell-based, ATP luminescence (AID 2303;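 active = inhibition above 50%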;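 also: 0% = DMSO wells and 100% = digitonin-killed cells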). The conditions noted are these: HepG2 viability, 24-48 h, at 10 µM, active compounds read high.
The target in experiment [3] is L-lactate dehydrogenase (Plasmodium falciparum (isolate CDC / Honduras)) (UniProt Q27743). Description: PfLDH activity inhibition – cell lysate, 3D7 strain, counter-screen for P. falciparum growth inhibition project (AID 2304).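 Also: 0% = vehicle and 100% = reference inhibitor.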 The conditions noted are these: P. falciparum 3D7 crude extract, LDH APAD/NBT absorbance; at 2 µM; active compounds read high. Background: Counterscreens check selectivity or assay interference.
L-lactate dehydrogenase (Plasmodium falciparum (isolate CDC / Honduras)), sequence (Q27743 whole entry, looked up): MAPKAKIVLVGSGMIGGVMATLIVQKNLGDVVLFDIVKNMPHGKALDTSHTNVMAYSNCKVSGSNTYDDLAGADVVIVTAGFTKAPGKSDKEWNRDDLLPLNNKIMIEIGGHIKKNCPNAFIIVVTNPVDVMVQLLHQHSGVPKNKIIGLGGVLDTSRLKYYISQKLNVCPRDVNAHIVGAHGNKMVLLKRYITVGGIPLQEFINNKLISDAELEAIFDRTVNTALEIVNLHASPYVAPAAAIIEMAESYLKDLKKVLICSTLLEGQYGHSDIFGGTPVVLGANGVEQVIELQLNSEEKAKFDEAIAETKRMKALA

A short description of experiment [4]: inhibition of 3D7 malaria parasite growth – strain 3D7 (AID 2306).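 Also: 0% = DMSO wells and 100% = chloroquine plus artemisinin control wells.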 The conditions noted are these: P. falciparum 3D7 erythrocytic growth, LDH absorbance, 72 h; at 2 µM; active compounds read high.
Experiment [5] deals with Calcium-dependent protein kinase 1 (Plasmodium falciparum (isolate 3D7)) (UniProt P62344). Description: PfCDPK1 kinase inhibitors, biochemical, TCAMS library (AID 1159585; cut-off not given, nearly all actives have IC50 up to about 0.98 µM;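 also: inhibitors leave more ATP so luminescence rises with inhibition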). The conditions noted are these: recombinant PfCDPK1, Kinase-Glo ATP depletion luminescence. On the technique in general: Kinase-Glo reads ATP consumption through a luciferase reaction.
Calcium-dependent protein kinase 1 (Plasmodium falciparum (isolate 3D7)), sequence (P62344 whole entry, looked up): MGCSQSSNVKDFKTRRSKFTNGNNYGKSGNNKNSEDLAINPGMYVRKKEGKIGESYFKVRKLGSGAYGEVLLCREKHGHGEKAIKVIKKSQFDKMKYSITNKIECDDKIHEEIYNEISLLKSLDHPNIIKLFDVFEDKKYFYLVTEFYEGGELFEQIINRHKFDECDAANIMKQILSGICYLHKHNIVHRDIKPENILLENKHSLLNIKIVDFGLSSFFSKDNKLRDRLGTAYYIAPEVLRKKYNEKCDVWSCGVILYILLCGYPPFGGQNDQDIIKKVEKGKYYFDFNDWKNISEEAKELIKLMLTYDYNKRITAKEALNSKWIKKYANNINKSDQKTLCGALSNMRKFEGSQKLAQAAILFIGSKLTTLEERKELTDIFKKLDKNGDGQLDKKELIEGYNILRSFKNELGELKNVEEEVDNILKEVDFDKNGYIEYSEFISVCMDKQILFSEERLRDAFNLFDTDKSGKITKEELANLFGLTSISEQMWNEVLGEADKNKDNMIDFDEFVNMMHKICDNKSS
Experiment [6] concerns the target Plasmodium falciparum protein kinase 6 (PK6, PF3D7_1337100) (UniProt Q8IDW1). As to the kind of experiment: PfPK6 kinase inhibitors, biochemical, TCAMS library (AID 1159586). The conditions noted are these: recombinant PfPK6, Kinase-Glo ATP depletion luminescence.
The target of experiment [7] is Protein kinase 7 (PK7), Plasmodium falciparum 3D7 (PF3D7_0213400) (UniProt Q7YTF7). As to the kind of experiment: inhibition of Plasmodium PK7 catalytic activity – biochemical, TCAMS antimalarial set, Kinase-Glo luminescence (AID 1159587). The conditions noted are these: recombinant PfPK7, Kinase-Glo ATP depletion luminescence.
Protein kinase 7 (PK7), Plasmodium falciparum 3D7 (PF3D7_0213400), sequence (Q7YTF7 1-343): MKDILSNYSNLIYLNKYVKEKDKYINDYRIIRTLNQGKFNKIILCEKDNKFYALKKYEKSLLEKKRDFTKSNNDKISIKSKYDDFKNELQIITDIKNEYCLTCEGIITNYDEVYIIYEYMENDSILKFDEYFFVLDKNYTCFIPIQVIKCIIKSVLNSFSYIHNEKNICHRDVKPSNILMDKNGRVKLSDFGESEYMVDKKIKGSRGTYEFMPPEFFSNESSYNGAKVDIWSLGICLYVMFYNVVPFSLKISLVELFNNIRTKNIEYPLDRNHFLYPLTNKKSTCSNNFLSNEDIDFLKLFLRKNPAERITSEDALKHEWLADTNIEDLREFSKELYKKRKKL
In experiment [8] the target is Calcium-dependent protein kinase 4 (Plasmodium falciparum (isolate 3D7)) (UniProt Q8IBS5). Description: PfCDPK4 kinase inhibitors, biochemical, TCAMS library (AID 1159588; cut-off not given, nearly all actives have IC50 up to about 0.91 µM). The conditions noted are these: recombinant PfCDPK4, Kinase-Glo ATP depletion luminescence.
Calcium-dependent protein kinase 4 (Plasmodium falciparum (isolate 3D7)), sequence (Q8IBS5 whole entry, looked up): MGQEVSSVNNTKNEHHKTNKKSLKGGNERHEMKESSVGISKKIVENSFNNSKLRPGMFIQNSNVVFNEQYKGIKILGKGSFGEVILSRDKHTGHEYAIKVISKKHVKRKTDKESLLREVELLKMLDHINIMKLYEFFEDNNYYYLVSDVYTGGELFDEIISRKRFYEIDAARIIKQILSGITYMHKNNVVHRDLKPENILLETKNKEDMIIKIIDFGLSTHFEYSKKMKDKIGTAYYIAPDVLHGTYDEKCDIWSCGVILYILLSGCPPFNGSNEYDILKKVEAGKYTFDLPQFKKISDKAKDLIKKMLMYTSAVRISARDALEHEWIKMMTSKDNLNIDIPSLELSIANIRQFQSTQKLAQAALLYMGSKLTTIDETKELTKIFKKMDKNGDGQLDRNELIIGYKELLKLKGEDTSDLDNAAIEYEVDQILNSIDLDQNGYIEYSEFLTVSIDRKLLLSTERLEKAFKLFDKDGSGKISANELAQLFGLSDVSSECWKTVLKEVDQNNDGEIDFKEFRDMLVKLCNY

The inhibition is the drop in the measured response relative to a control, in per cent.

Values without a mark were called inactive. For some assays here: Results with a measured potency or affinity are listed apart. The source made the active and inactive calls. Unless noted, no rule for the calls is given here.

Plasmodium falciparum protein kinase 6 (PK6, PF3D7_1337100), sequence (Q8IDW1 1-305): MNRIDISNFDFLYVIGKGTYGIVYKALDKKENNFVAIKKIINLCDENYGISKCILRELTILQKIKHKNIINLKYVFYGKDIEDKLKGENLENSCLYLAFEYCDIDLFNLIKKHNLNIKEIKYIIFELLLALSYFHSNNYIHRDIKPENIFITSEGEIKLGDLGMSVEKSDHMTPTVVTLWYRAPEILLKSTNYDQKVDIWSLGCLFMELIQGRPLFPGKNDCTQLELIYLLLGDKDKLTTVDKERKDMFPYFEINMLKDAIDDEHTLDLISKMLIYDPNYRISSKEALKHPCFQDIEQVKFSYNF

In the case of `CCOC(=O)c1[nH]c(-c2cc(Cl)nc(Cl)c2)nc1NC(=S)NCCCN1CCOCC1`, the results for the growth inhibition in experiment [1] and in experiment [4] were 71% (active) and 89% (active), respectively. Besides, the results for the inhibition in experiment [2] and in experiment [3] were 13% and 3%, respectively. For the same compound, the result in experiment [5], in experiment [6], in experiment [7] and in experiment [8] was inactive.

For `CC1(C)N=C(N)N=C(N)N1OCCOc1ccc(Cc2ccccc2)cc1`, the figures for the growth inhibition in experiment [1] and in experiment [4] were 26% and 94% (active), respectively. Further, the inhibition in experiment [2] is 62% (active); in experiment [3] it was 3%. In addition, the outcome in experiment [5], in experiment [6], in experiment [7] and in experiment [8] was inactive.

Consider `Cc1cc(NCCC(=O)NCCOc2ccccc2)nc(NCCc2ccc(F)cc2)n1`, for which the figures for the growth inhibition in experiment [1] and in experiment [4] were 4% and 97% (active), respectively. For the same compound, the figures for the inhibition in experiment [2] and in experiment [3] were 14% and 2%, respectively. The outcome in experiment [5], in experiment [6], in experiment [7] and in experiment [8] was inactive.

Consider `Cc1ccc2c(-c3ccc([N+](=O)[O-])o3)cc(C)nc2c1`, for which the growth inhibition in experiment [1] is 47%; in experiment [4], 95% (active). The inhibition in experiment [2] was 20%; in experiment [3], 3%. Moreover, the outcome in experiment [5], in experiment [6], in experiment [7] and in experiment [8] was inactive.

As to `COc1ccc(OC)c(-c2ccc(O)c(CNCC(C)c3ccccc3)c2)c1` (configuration not stated), the figures for the growth inhibition in experiment [1] and in experiment [4] were 96% (active) and 98% (active), respectively. Moreover, the inhibition in experiment [2] was 26%; in experiment [3], -2%. For the same compound, the outcome in experiment [5], in experiment [6], in experiment [7] and in experiment [8] was inactive.

In the case of `Cc1cc(N[C@@H](Cc2ccccc2)C(=O)NCc2cccc(F)c2)nc(NCCc2ccc(F)cc2)n1`, the growth inhibition in experiment [1] was 69% (active); in experiment [4], 99% (active). In addition, the inhibition in experiment [2] is 0%; in experiment [3] it was -2%. The result in experiment [5], in experiment [6], in experiment [7] and in experiment [8] was inactive.

Regarding `COc1ccc(CN2CCC(NCc3cccc([N+](=O)[O-])c3)CC2)cc1`, the growth inhibition in experiment [1] was 3%; in experiment [4], 92% (active). In addition, the inhibition was 6% in experiment [2] and 2% in experiment [3]. The result in experiment [5], in experiment [6], in experiment [7] and in experiment [8] was inactive.

As to `Cc1cc(N[C@@H](Cc2ccccc2)C(=O)NCc2cccs2)nc(NCCc2ccc(F)cc2)n1`, the growth inhibition in experiment [1] was 83% (active); in experiment [4], 100% (active). The inhibition in experiment [2] and in experiment [3] was 3% each time. Further, the outcome in experiment [5], in experiment [6], in experiment [7] and in experiment [8] was inactive.

As for `Oc1cc(Nc2ccnc3cc(-c4ccc(CN5CCCCC5)o4)c(Cl)cc23)c(Cl)cc1F`, the results for the growth inhibition in experiment [1] and in experiment [4] were 64% (active) and 102% (active), respectively. The inhibition in experiment [2] is -10%; in experiment [3], -5%. Further, the result in experiment [5], in experiment [6], in experiment [7] and in experiment [8] was inactive.

As to `COc1ccc2ncc(C#N)c(CCN3CCC(NCc4ccc5c(n4)NC(=O)CS5)CC3)c2n1`, the values for the growth inhibition in experiment [1] and in experiment [4] were 17% and 89% (active), respectively. Further, the inhibition in experiment [2] is 9%; in experiment [3] it was -1%. Further, the result in experiment [5], in experiment [6], in experiment [7] and in experiment [8] was inactive.

With `Cc1cc(O)c2c(c1)OC(C)(C)C=C2C1=CCN(Cc2ccccc2)CC1`, the figures for the growth inhibition in experiment [1] and in experiment [4] were 1% and 96% (active), respectively. Further, the inhibition was -2% in experiment [2] and -3% in experiment [3]. In addition, the result in experiment [5], in experiment [6], in experiment [7] and in experiment [8] was inactive.

For the compound `CC(C)COc1ccc(Cl)cc1Cc1ccc(-c2nc3ccc(Cl)cc3[nH]2)o1`, the growth inhibition in experiment [1] is 96% (active); in experiment [4] it was 97% (active). Also, the inhibition in experiment [2] was 19%; in experiment [3] it was -1%. For the same compound, the result in experiment [5], in experiment [6], in experiment [7] and in experiment [8] was inactive.

With `C[C@@H]1CN(c2cnn(C/C=C/c3ccc(NC(=O)c4ccc([N+](=O)[O-])cc4)cc3)c(=O)c2Cl)C[C@H](C)N1`, the growth inhibition was 38% in experiment [1] and 96% (active) in experiment [4]. Also, the inhibition in experiment [2] is 22%; in experiment [3], -3%. Moreover, the result in experiment [5], in experiment [6], in experiment [7] and in experiment [8] was inactive.

For the compound `CC(C)NCc1ccc(-c2ccc(-c3nc4ccc(C(F)(F)F)cc4[nH]3)cc2)cc1`, the growth inhibition in experiment [1] was 98% (active); in experiment [4], 100% (active). Further, the inhibition is 16% in experiment [2] and 0% in experiment [3]. Besides, the outcome in experiment [5], in experiment [6], in experiment [7] and in experiment [8] was inactive.

On to `CC(=O)N1N=C(c2ccccc2)Sc2c1nc(-c1ccc(Cl)cc1)n2C(C)=O`, for which the values for the growth inhibition in experiment [1] and in experiment [4] were 18% and 94% (active), respectively. The figures for the inhibition in experiment [2] and in experiment [3] were -1% and 0%, respectively. The result in experiment [5], in experiment [6], in experiment [7] and in experiment [8] was inactive.

For the compound `CCN(C(=O)CSc1cc(C)c2cc(C)cc(C)c2n1)C1CCS(=O)(=O)C1` (configuration not stated), the growth inhibition is 82% (active) in experiment [1] and 97% (active) in experiment [4]. Besides, the values for the inhibition in experiment [2] and in experiment [3] were 5% and -1%, respectively. Further, the result in experiment [5], in experiment [6], in experiment [7] and in experiment [8] was inactive.

Regarding `O=C(NC1CCC(N2CCC(O)(c3ccc(F)cc3)CC2)CC1)c1cc2ccccc2[nH]1` (configuration not stated), the growth inhibition in experiment [1] is 8%; in experiment [4], 94% (active). Besides, the inhibition is 9% in experiment [2] and -4% in experiment [3]. Further, the outcome in experiment [5], in experiment [6], in experiment [7] and in experiment [8] was inactive.

As for `COc1cc2nc(NCc3ccccc3)nc(NCc3ccccc3)c2cc1OC`, the growth inhibition in experiment [1] and in experiment [4] was 102% (active) throughout. Moreover, the inhibition is 66% (active) in experiment [2] and -3% in experiment [3]. Further, the outcome in experiment [5], in experiment [6], in experiment [7] and in experiment [8] was inactive.

On to `CC1(C)N=C(N)N=C(N)N1OCCCOc1ccccc1Cl`, for which the growth inhibition in experiment [1] was 94% (active); in experiment [4] it was 96% (active). Besides, the inhibition in experiment [2] is 64% (active); in experiment [3], 1%. Moreover, the result in experiment [5], in experiment [6], in experiment [7] and in experiment [8] was inactive.
